# From PubChem BioAssay AID1117284 (Broad Institute, 2014)
# Results with a measured potency or affinity are listed apart. Activity calls are given as the source filed them.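 The calls were made as follows: active = viability signal drop whose fitted half-maximal concentration is at most twice the top valid dose; inconclusive = flat partial drop or unreliable curve fit; inactive = the rest.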
# Assay: lung carcinoma cell viability loss – CellTiter-Glo luminescence, dry powder, set 17, dose response (AID 1117284)
# Settings: A549 viability, CellTiter-Glo ATP luminescence, 72 h; series mostly up to 26 µM; activity change, negative = cytotoxic: at the top concentration
row,SMILES,"activity change, negative = cytotoxic"
1,CO[C@H]1CN(C)C(=O)c2ccc(NC(=O)c3ccc(F)cc3)cc2OC[C@H](C)N(C(=O)c2ccc(F)cc2)C[C@@H]1C,18.3% (inactive)
2,C[C@@H](O)C#Cc1ccc2c(c1)O[C@@H](CN(C)C(=O)c1ccc(-c3ccccc3)cc1)[C@@H](C)CN([C@@H](C)CO)S2(=O)=O,22.5% (inactive)
3,C[C@H](CO)N1C[C@H](C)[C@H](CN(C)Cc2ccc(-c3ccccc3)cc2)Oc2cc(C#C[C@@H](C)O)ccc2S1(=O)=O,16.2% (inactive)
4,C[C@H]1CN([C@@H](C)CO)S(=O)(=O)c2ccc(Br)cc2O[C@H]1CN(C)Cc1ccc(-c2ccccc2)cc1,3.58% (inactive)
5,C[C@@H](O)C#Cc1ccc2c(c1)O[C@@H](CN(C)Cc1ccncc1)[C@@H](C)CN([C@@H](C)CO)S2(=O)=O,24.1% (inactive)
6,C[C@@H](O)C#Cc1ccc2c(c1)O[C@@H](CN(C)Cc1cccnc1)[C@@H](C)CN([C@@H](C)CO)S2(=O)=O,8.93% (inactive)
7,C[C@@H](O)C#Cc1ccc2c(c1)O[C@@H](CN(C)S(=O)(=O)c1ccc(-c3ccccc3)cc1)[C@@H](C)CN([C@@H](C)CO)S2(=O)=O,15.3% (inactive)
8,CNC[C@@H]1Oc2cc(Br)ccc2S(=O)(=O)N([C@@H](C)CO)C[C@@H]1C,11.6% (inactive)
